Screening results (PubChem BioAssay)
Only some compounds are listed: those with a hit (about 1.2% of all), similar ones and a draw of the others.
GoLoco inh red: qHTS Assay for Inhibitors of RGS12 GoLoco Motif Activity (Red Fluorophore); Potency, µM (highest dose often 61.6 µM), most hits filed as inhibitors; 230,000 tested, 0.44% active; Gai1:RGS12 GoLoco peptide FP, rhodamine, 10 min; AID 880, 2007; active means well fitted inhibition curve with a large enough effect, not every such curve was filed as active; inactive means no such curve, though single readings can be large or run the other way; further: nearly all actives have a fitted effect of over 30% in size
Target sequence (P63096 whole entry, looked up): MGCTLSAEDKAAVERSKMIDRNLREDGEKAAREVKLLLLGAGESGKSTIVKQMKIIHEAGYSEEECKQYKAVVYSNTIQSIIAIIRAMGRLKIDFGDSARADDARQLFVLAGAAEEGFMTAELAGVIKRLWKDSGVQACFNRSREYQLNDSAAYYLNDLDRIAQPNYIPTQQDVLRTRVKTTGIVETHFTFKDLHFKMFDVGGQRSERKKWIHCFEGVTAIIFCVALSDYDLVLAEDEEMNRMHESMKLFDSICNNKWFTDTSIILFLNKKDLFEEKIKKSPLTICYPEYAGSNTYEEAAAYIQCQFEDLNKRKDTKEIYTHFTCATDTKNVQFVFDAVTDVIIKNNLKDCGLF
Pin1 inhibitor: qHTS Assay to Find Inhibitors of Pin1; Peptidyl-prolyl cis-trans isomerase NIMA-interacting 1 (Homo sapiens), Q13526; Pin1 FP peptide displacement, HiFluor488, 10 min; Potency, µM (doses to about 115 µM), most hits filed as inhibitors; 390,000 tested, 0.009% active; active means well fitted inhibition curve with a large enough effect in the polarisation, with a control signal flat, not every such curve was filed as active; inconclusive means small, poorly fitted or top-dose-only effect, or effect the other way, or a change in a side signal; inactive means no such curve, though single readings can be large or run the other way; the % refers to the polarisation
Target sequence (Q13526 whole entry, looked up): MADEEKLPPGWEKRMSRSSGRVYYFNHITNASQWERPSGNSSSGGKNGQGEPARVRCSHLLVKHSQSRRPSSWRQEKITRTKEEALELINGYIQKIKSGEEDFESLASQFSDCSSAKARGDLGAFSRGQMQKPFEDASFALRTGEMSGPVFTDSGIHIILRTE
GCN5L2 inh-1: qHTS Assay for Inhibitors of GCN5L2; Histone acetyltransferase KAT2A (Homo sapiens), Q92830; 390,000 tested, 0.21% active; GCN5L2 HAT assay, ThioGlo1 CoA-SH fluorescence; Potency, µM (doses to about 58.9 µM), actives largely listed as inhibitors
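Titration-based screen in which CoA formation is detected via maleimide probe ThioGlo1 (50uM) turning fluorescent on thiol reaction; substrates H3(1-25) 75uM and acetyl-CoA 70uM, GCN5L2 20nM, 20 min incubation at room temperature.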
PI4K2A inh: qHTS for small molecular inhibitors of PI4K2A; activity change, negative = inhibition, % at 76.9 µM; purified PI4K2A, ADP-Glo luminescence, 1 h; active compounds read low; 420,000 tested, 0.13% active; Phosphatidylinositol 4-kinase type 2-alpha (Homo sapiens), Q9BTU6; AID 1346378, 2018; in the data active means activity change below about -50%; inconclusive means mostly about -30% to -49%
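ADP-Glo luminescence measured ADP generated by PI4K2A enzyme (4 ug/mL before mixing) with 1.2 mM PI substrate (pre-mix) and 300 microM ATP (pre-mix). Tris pH7.5 buffer with MgCl2, Triton X-100; 1 h reaction at ambient temperature.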
PI5P4K alpha inh: qHTS for Inhibitors of phosphatidylinositol 5-phosphate 4-kinase (PI5P4K); Phosphatidylinositol 5-phosphate 4-kinase type-2 alpha (Homo sapiens), P48426; PI5P4Kalpha enzyme, ADP-Glo luminescence, 60 min; active compounds read low; 330,000 tested, 1.2% active; AID 652105, 2013; max response, %; active means max response of -50% or lower; inconclusive means between -30% and -50%; inactive means -30% or higher; further: value at the top dose of about 77 µM
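Single end-point luminescence (ADP-Glo) quantified ADP from PI5P4Kalpha turnover; ATP 5 microM final, 1 h at RT, 0.1% CHAPS and 0.28 mM EGTA in HEPES pH 7.4.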
Tb PGK inh: qHTS Assay to Find Inhibitors of Phosphoglycerate Kinase; PGK/GAPDH coupled, Kinase-Glo luminescence, 60 min; Potency, µM (top dose mostly 57.5 µM), usual class: inhibitors; 380,000 tested, 0.043% active; further: nearly all actives have a fitted effect of over 60% in size
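Recombinant glycosomal PGK reaction used 1,3-bisphosphoglycerate generated in-well by GAPDH (100nM final) in 100mM TEA pH 7.6, 5mM MgCl2, 0.01% Tween-20. After 60 minutes at room temperature, ATP was read by Kinase-Glo Plus luminescence end-point.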
GCN5L2 inh-2: qHTS Assay for Inhibitors of GCN5L2: Hit confirmation. shares compounds with GCN5L2 inh-1. GCN5L2 HAT, ThioGlo1 CoA fluorescence, 20 min. Potency, µM, usual class: inhibitors. 140 tested, 70% active
ADP-Glo counter: qHTS for Inhibitors of PI5P4K: ADP-Glo counter assay; shares compounds with PI5P4K alpha inh; ADP-Glo detection counter-screen, luciferase luminescence, no enzyme; Potency, µM (series often up to 76.9 µM), most hits filed as inhibitors; 1,100 tested, under 10 active
A number is an active result; n = inactive; u = inconclusive; x = no result given; [ ] = remark or other dose. Unless noted, the call rests on the fitted dose curve; in most records, active means well fitted curve in the direction sought with a large enough effect; inconclusive means small, poorly fitted or top-dose-only effect, or another doubt; inactive means no such curve, though single readings can be large; an effect the other way counts as inactive or inconclusive.

SMILES	GoLoco inh red	Pin1 inhibitor	GCN5L2 inh-1	PI4K2A inh	PI5P4K alpha inh	Tb PGK inh	GCN5L2 inh-2	ADP-Glo counter
CC(C)CC(=O)Nc1ccc(C(=O)NNC(=S)NC(=O)C2CCCCC2)cc1	n	n	n	n	x	n	x	x
Cc1nc(SCC(=O)c2ccc(F)cc2)n[nH]1	n	n	22.4µM	n	-74.0	n	u	x
CN(C)C(=O)c1cccc(-c2cnc3c(NC=O)cc(-c4ccccc4N(C)C)cn23)c1	x	x	x	n	u	x	x	x
CCN(CC)Cc1c(O)c(Cl)cc2c(C)c(C)c(=O)oc12	n	n	u	n	x	n	x	x
CCN1CCN(Cc2ccc(NC(=O)c3ccc(C)c(NC(=O)c4ccno4)c3)cc2C(F)(F)F)CC1	n	n	n	n	n	n	x	x
CC(=O)Nc1ccc(C2=NN(c3ccccc3)C(c3ccccc3)C2)cc1 (stereo unspecified)	x	n	u	n	n	n	36	x
CCOc1cc(/C=C2\CCCc3c2nc2ccccc2c3C(=O)O)ccc1OC	x	u	25.1µM	n	n	n	u	x
CC(=O)Nc1ccc(N2C(=O)CSC2c2ccc([N+](=O)[O-])cc2)cc1 (stereo unspecified)	x	n	n	n	n	n	x	x
Cc1nnc(SCC(=O)N2N=C(c3ccc(Cl)cc3)CC2c2ccco2)[nH]c1=O (stereo unspecified)	n	n	n	n	-64	n	x	n
CC1(C(=O)NS(=O)(=O)C2CC2)CCN(C(=O)c2ccccc2F)C1 (stereo unspecified)	x	x	x	n	-78	x	x	n
O=S(=O)(Nc1nccs1)c1cc(Cl)ccc1Cl	n	n	n	n	-51	n	x	n
O=C(Cn1c(=O)c2ccccc2n2nncc12)Nc1cccc(F)c1	x	n	n	n	x	n	x	x
O=C(N/N=C/c1cccc(Oc2ccc([N+](=O)[O-])cc2[N+](=O)[O-])c1)c1cncc(Br)c1	n	n	n	n	x	n	x	x
COc1ccc(C)cc1Nc1n[n+](-c2ccccc2)c(-c2cc(OC)c(OC)cc2Br)s1	x	n	n	n	n	n	x	x
COc1cc(/C=C2\CCc3c2nc2ccccc2c3C(=O)O)cc(OC)c1OC	n	u	12.6µM	n	-62.2	u	20.4	x
CC1(OC(=O)CCc2ccccc2)C(=O)C=C2C=C(c3ccc(C#N)cc3)N(Cc3ccco3)C=C2C1=O (stereo unspecified)	n[14.2 µM]	n	n	n	-53	n	x	n
CC(C)(C)NC(=O)COc1ccc(CNCc2cccnc2)cc1	n	n	n	n	n	n	x	x
O=C1C2CCCCC2C(=O)N1c1cccc(OS(=O)(=O)c2ccccc2)c1 (stereo unspecified)	n	n	n	n	n	n	x	x
O=C(Cc1ccc(Cl)cc1Cl)Nc1cccc(S(=O)(=O)Nc2ccccc2F)c1	n	n	u	n	-51	n	u	n
COc1ccccc1-c1nn2c(-c3cc(-c4ccccc4)n[nH]3)nnc2s1	x	n	x	x	x	x	x	x
Cc1cc(C)cc(Nc2cc(=O)n(C3CCCCC3)c(=O)[nH]2)c1	n	n	n	n	n	n	x	x
COc1cc(CCc2ccccc2)c(C(=O)O)c(O)c1C/C=C(/C)CCC=C(C)C	x	u	14.1µM	n	n	u	11.5	x
COc1ccc(NS(=O)(=O)c2cccc(C(=O)NNC(=O)c3ccc(C)o3)c2)cc1	x	n	n	n	n	n	x	x
O=C(c1ccccc1OCc1ccc(Cl)cc1)N1CCN(c2ccccn2)CC1	x	n	n	n	n	n	x	x
N#C/C(=C\c1cccs1)C(=O)c1ccccc1Cl	n	n	u	n	n	n	u	x
SMILES	GoLoco inh red	Pin1 inhibitor	GCN5L2 inh-1	PI4K2A inh	PI5P4K alpha inh	Tb PGK inh	GCN5L2 inh-2	ADP-Glo counter
COC(=O)c1scc2c(=O)cc(C(F)(F)F)[nH]c12	n	u	22.4µM	n	x	n	36.3	x
COc1ccc(S(=O)(=O)N2CCN(C(=O)c3cc4c(s3)CCC4)CC2)cc1	x	x	16µM	u	-82	u	18	n
CCOC(=O)c1c(-c2ccco2)csc1NC(=O)COC(=O)c1cnc(C)cn1	x	u	u	n	-51	n	x	n
CCOC(=O)C1CCCN(C(=O)c2cc(-c3ccco3)nc3ccccc23)C1 (stereo unspecified)	x	x	28µM	u	-85	u	18	n
O=C(COC(=O)c1cc(-c2ccncc2)nc2ccccc12)Nc1ccc2c(c1)OCO2	n	x	n	x	x	x	x	x
CCN(CC)C(=O)Nc1ccc2c(c1)N(Cc1ccccc1)C(=O)c1ccccc1S2	x	n	n	n	x	n	x	x
CCN(CC)C(=O)COC(=O)c1cc(-c2ccco2)nc2ccccc12	n	u	u	n	-69	n	32	n
CCN1C(=O)c2ccccc2Sc2ccc(C(=O)NCCN3CCOCC3)cc21	n	n	n	n	n	n	x	x
O=S(=O)(O)c1ccc(N=Nc2ccccc2)cc1	n[14.2 µM]	n	n	u	n	n	x	x
Cc1ccc(S(=O)(=O)N2[C@@H](c3ccc(C(C)(C)C)cc3)C(C(=O)O)=CC[C@H]2c2ccc(C(C)C)cc2)cc1	x	x	14µM	n	-63	u	13	n
O=C(OCc1ccco1)c1ccc(S(=O)(=O)N2CCCCC2)cc1	n	n	u	n	-52	n	x	n
Cc1c(Cl)cccc1N1C(=O)C2ON(c3ccccc3)C(c3cccnc3)C2C1=O (stereo unspecified)	n	u	n	n	n	n	x	x
CCOC(=O)c1[nH]cnc1C(=O)Nc1ccc(C)cc1	n	n	n	n	n	n	x	x
CN1OC[C@@H]2CN3C(=O)N(c4cccc5ccccc45)c4ccccc4[C@@H]3C[C@@H]21	x	x	x	n	-53	x	x	n
COc1cc(OC)cc(C(=O)Nc2cc3c(cc2N2CCOCC2)n(C)c(=O)n3C)c1	x	n	n	n	x	n	x	x
CC1NC(=O)c2ccccc2-n2c1nc1cc(F)ccc1c2=O (stereo unspecified)	x	x	n	x	x	x	x	x
O=C1CSC(=S)N1/N=C/c1c(F)cccc1F	x	n	n	n	n	n	x	x
N#Cc1c(SCC(=O)Nc2nncs2)sc2c(O)cc(=O)[nH]c12	x	u	u	n	-76	u	x	n
Cc1cc(C)c(NC(=O)CSc2nnc(-c3ccncc3)n2Cc2ccco2)c(Cl)c1	n	n	n	n	n	n	x	x
N/C(=N\OC(=O)c1cccc([N+](=O)[O-])c1)c1ccccn1	n	n	n	n	n	n	x	x
